Laboratory results from PubChem BioAssay (EPA / NIEHS).
Results filed as inconclusive are left out. Active and inactive are the calls of the source. How the source made its calls: active means hit-call score of the fitted dose curve at least 0.9, where 1 is the maximum; inconclusive means response in the unintended direction; inactive means score below 0.9.

Each compound was assayed on NCBI gene 100848466 (assay: NVS_NR_bPR: NovaScreen (NVS) Nuclear Receptor Binding Assay for bovine Progextron Receptor (PR) (AID 2283343);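 on AC50: actives lower bound radioligand signal below DMSO meaning displacement of the label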).
In short: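 Bovine uterine membrane preparation, cell-free; radioligand competitive displacement measured by scintillation counting 18 hours after dosing. Loss of signal versus DMSO baseline indicates binding; primary HTS single concentration 25 uM in duplicate, actives followed in concentration series.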

| Compound | AC50 | outcome |
| --- | --- | --- |
| C#C[C@]1(O)CC[C@H]2[C@@H]3CCc4cc(O)ccc4[C@H]3CC[C@@]21C | 51 nM (active) |  |
| C[C@]12CC[C@@H]3c4ccc(O)cc4CC[C@H]3[C@@H]1CC[C@@H]2O | 8.98 nM (active) |  |
| O=C(c1ccc(OCCN2CCCCC2)cc1)c1c(-c2ccc(O)cc2)sc2cc(O)ccc12 |  | inactive |

Each compound was assayed against bovine Estrogen Receptor (ER), ESR1 (gene 407238) (UniProt P49884) (assay: NVS_NR_bER: NovaScreen (NVS) Nuclear Receptor Binding Assay for bovine Estrogen Receptor (ER) (AID 2283345);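 further: actives lower the bound radioligand count which means they displace the ER ligand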).
Sequence of bovine Estrogen Receptor (ER), ESR1 (gene 407238) (P49884 whole entry, looked up): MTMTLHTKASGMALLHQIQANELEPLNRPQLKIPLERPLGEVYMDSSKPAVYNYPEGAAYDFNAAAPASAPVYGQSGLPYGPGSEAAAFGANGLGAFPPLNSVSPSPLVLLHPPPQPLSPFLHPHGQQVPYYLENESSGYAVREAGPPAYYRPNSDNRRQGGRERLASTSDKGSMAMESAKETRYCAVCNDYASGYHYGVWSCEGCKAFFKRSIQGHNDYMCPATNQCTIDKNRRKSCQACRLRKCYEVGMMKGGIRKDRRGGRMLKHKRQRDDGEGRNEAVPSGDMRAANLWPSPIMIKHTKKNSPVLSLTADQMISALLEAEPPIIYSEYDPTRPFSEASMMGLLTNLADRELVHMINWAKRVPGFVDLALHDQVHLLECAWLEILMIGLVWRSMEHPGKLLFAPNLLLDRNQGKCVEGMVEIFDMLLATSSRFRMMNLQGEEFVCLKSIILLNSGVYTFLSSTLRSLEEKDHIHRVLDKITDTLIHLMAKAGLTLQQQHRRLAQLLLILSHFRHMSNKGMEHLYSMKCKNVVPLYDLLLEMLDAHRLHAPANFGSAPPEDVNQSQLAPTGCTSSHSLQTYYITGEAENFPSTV
In short: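 Cell-free radioligand binding with receptor from bovine uterine membranes, read by scintillation counting 18 h after dosing. Loss of specific binding was scored against DMSO; primary screen at 25 uM in duplicate, actives then run as concentration series.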

| Compound | outcome | AC50 |
| --- | --- | --- |
| CC(=O)OC(C)(C)C1CC=C(C)CC1 (centres undefined) | inactive |  |
| CN(C)CCC=C1c2ccccc2CCc2ccccc21 | inactive |  |
| O=S1(=O)CC(Cl)(Cl)C(Cl)(Cl)C1 | inactive |  |
| CCCCCCCCOC(=O)c1ccc(O)cc1 | inactive |  |
| CCCCCCOc1ccc(O)cc1 | inactive |  |
| CC(C)(C)c1ccc(S)cc1 |  | 551 nM (active) |
| Cc1cc(O)c2c(c1)C(=O)c1cc(O)cc(O)c1C2=O | inactive |  |
| CC(C)(CO)CO | inactive |  |
| CCCCCCCCCOS(=O)(=O)O | inactive |  |
| CC(=O)C1C(=O)C=C(C)OC1=O (centres undefined) | inactive |  |
| O=C(Nc1cccc(Cl)c1)OCC#CCCl | inactive |  |
| CCCCCCCCCCCCOCCOS(=O)(=O)O | inactive |  |
| O=C1OC2(c3ccc(O)cc3Oc3cc(O)ccc32)c2ccccc21 |  | 15800 nM (active) |
| CC/C=C\CCOC(C)OCC (centres undefined) | inactive |  |
| COc1ccccc1O | inactive |  |
| CCC(=O)OC(C)(C)C1CC=C(C)CC1 (centres undefined) | inactive |  |
| C[C@H](CCC(=O)O)[C@H]1CC[C@H]2[C@@H]3CC[C@@H]4C[C@H](O)CC[C@]4(C)[C@H]3CC[C@]12C | inactive |  |
| CCC(C)(C)c1cc(O)c(C(C)(C)CC)cc1O | inactive |  |
| CC(O)CN (centres undefined) | inactive |  |
| CCOCC(C)O (centres undefined) | inactive |  |
| CCCCCC(=O)O[C@]1(C(C)=O)CC[C@H]2[C@@H]3CCC4=CC(=O)CC[C@]4(C)[C@H]3CC[C@@]21C | inactive |  |
